Data reported in PubChem BioAssay (EPA / NIEHS).
Values joined by “and” are separate entries in the source; they are usually repeats but may differ in a detail not shown here. Equal entries are not always repeated. Inconclusive results are not listed. Active and inactive are the calls of the source. The calls were made as follows, unless noted: active = hit-call score of the fitted dose curve at least 0.9, where 1 is the maximum; inconclusive = response in the unintended direction; inactive = score below 0.9.

Key:
[1] = TOX21_p53_BLA_p2_viability: Viability Assessment in the Tox21 HCT-116 p53 Agonism Beta-lactamase Assay, Phase 2 (AID 2283591);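 also: compound exposure lasted 16 h at 37 °C; actives lower the ATP signal meaning cytotoxicity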
Method in brief: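 HCT-116 p53-bla cells (4000/well) rested 5 h at 37C, then received compounds in DMSO (217-fold dilution) for 16 h at 37C, 5% CO2. After the CCF4 read, CellTiter-Glo was added; ATP luminescence was read after 30 min at room temperature.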

[2] = biological target: Cellular tumor antigen p53 (Homo sapiens) (UniProt P04637); test: TOX21_p53_BLA_p2_ratio: Tox21 HCT-116 p53 Agonism Beta-lactamase Assay, Ratio, Phase 2 (AID 2283592)
Chain of Cellular tumor antigen p53 (Homo sapiens) (P04637 whole entry, looked up): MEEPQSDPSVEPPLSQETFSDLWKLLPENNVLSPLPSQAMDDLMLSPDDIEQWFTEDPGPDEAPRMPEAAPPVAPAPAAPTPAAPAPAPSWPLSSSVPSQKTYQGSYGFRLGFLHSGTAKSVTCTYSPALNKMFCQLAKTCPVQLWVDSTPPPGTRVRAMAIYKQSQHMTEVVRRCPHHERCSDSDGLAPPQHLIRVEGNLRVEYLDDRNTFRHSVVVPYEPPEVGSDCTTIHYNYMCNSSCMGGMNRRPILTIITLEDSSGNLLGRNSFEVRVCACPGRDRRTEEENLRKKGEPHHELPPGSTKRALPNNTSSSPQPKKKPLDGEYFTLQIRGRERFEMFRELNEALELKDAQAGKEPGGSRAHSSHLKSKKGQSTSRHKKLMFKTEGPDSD
Method in brief: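 Human colon HCT116 cells with an inducible p53 beta-lactamase reporter are exposed to test chemicals for 16 h at 37C. Reporter induction is read as the 460/530 nm emission ratio after CCF4-AM loading, normalized to DMSO.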

[3] = TOX21_p53_BLA_p3_viability: Viability Assessment in the Tox21 HCT-116 p53 Agonism Beta-lactamase Assay, Phase 3 (AID 2283593)
Method in brief: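 HCT-116 cells (4000/well) rested 5 h at 37C, then got DMSO compounds by pin tool (217-fold dilution) for 16 h at 37C, 5% CO2. After the bla read, CellTiter-Glo was added and luminescence read at 30 min, room temperature.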

[4] = biological target: Cellular tumor antigen p53 (Homo sapiens) (UniProt P04637); test: TOX21_p53_BLA_p3_ratio: Tox21 HCT-116 p53 Agonism Beta-lactamase Assay, Ratio, Phase 3 (AID 2283596)
Method in brief: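 HCT116 p53-bla cells (4000/well) given compound in DMSO (217-fold dilution) after 5 h, incubated 16 h at 37C. CCF4-AM substrate 2 h at room temperature; 460/530 nm emission ratio, gain fitted against DMSO.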

[5] = TOX21_p53_BLA_p4_viability: Viability Assessment in the Tox21 HCT-116 p53 Agonism Beta-lactamase Assay, Phase 4 (AID 2283597);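 also: hits lower the luminescence signal meaning cytotoxicity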
Method in brief: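 Luminescent ATP readout (CellTiter-Glo, 30 min, room temperature) in the same wells as the p53 bla ratio. HCT116 cells were treated for 16 h at 37C with DMSO-dissolved compounds.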

[6] = biological target: Cellular tumor antigen p53 (Homo sapiens) (UniProt P04637); test: TOX21_p53_BLA_p5_ratio: Tox21 HCT-116 p53 Agonism Beta-lactamase Assay, Ratio, Phase 5 (AID 2283599)
Method in brief: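 HCT-116 cells carrying a p53-inducible beta-lactamase reporter were seeded at 4000 cells/well and dosed after 5 h with compound in DMSO (217-fold dilution). After 16 h at 37C, CCF4-AM substrate was added for 2 h, and the 460/530 nm emission ratio was scored as gain-of-signal versus DMSO.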

[7] = TOX21_p53_BLA_p5_viability: Viability Assessment in the Tox21 HCT-116 p53 Agonism Beta-lactamase Assay, Phase 5 (AID 2283600)
Method in brief: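 Seeded cells (4000/well) settle 5 h before compound addition. Plates then incubate 16 h at 37C, receive FRET substrate for 2 h, and finally CellTiter-Glo, with luminescence measured after a 30 min room-temperature incubation.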

[8] = biological target: Cellular tumor antigen p53 (Homo sapiens) (UniProt P04637); test: TOX21_p53_BLA_p4_ratio: Tox21 HCT-116 p53 Agonism Beta-lactamase Assay, Ratio, Phase 4 (AID 2283601)
Method in brief: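 HCT116 cells carrying an inducible beta-lactamase reporter were plated at 4000 cells/well, rested 5 h, then exposed to compounds in DMSO (217-fold dilution) for 16 h at 37C. CCF4-AM substrate was loaded 2 h at room temperature; 460/530 nm emission ratio scored gain-of-signal versus DMSO.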

[9] = biological target: PGR (gene 5241) (UniProt P06401); test: TOX21_PR_BLA_Followup_Agonist_ratio: Tox21 HEK293 Progesterone Receptor (PR) Agonism Beta-lactamase Follow-Up Assay, Ratio (AID 2283933)
Chain of PGR (gene 5241) (P06401 whole entry, looked up): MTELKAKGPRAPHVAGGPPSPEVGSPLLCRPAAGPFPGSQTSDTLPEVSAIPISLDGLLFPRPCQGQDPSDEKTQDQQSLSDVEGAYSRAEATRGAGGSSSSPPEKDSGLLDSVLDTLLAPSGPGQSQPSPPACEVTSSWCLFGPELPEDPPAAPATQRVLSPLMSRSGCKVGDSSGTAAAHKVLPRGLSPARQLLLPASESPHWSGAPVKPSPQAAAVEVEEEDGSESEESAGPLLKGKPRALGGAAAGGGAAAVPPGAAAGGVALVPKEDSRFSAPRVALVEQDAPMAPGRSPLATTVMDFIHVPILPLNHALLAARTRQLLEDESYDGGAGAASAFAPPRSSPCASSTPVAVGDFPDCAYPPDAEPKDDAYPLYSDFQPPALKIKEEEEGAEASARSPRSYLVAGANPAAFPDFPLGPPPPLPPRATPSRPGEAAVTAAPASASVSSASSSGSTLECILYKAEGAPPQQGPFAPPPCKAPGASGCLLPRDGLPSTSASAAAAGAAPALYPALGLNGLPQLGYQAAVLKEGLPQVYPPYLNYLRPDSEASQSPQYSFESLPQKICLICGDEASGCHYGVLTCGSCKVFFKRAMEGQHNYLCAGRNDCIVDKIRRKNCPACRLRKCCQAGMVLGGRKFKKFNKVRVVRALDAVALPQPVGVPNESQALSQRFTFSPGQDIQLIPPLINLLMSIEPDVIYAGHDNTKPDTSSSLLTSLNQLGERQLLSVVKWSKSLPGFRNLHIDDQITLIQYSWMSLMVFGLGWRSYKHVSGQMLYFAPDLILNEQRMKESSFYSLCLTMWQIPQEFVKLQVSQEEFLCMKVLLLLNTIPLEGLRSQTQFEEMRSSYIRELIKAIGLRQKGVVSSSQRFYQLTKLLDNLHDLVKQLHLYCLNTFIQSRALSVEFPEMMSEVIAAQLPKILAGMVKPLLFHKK
Method in brief: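 PR-UAS-bla HEK293T cells in medium with 2% charcoal-stripped FBS were dosed after 6 h plating and incubated 16 h at 37C. LiveBLAzer FRET substrate was added for 2 h at room temperature. Cleaved/uncleaved substrate ratio fitted against DMSO; CellTiter-Glo viability run in the same wells.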

[10] = biological target: PGR (gene 5241) (UniProt P06401); test: TOX21_PR_BLA_Followup_Antagonist_ratio: Tox21 HEK293 Progesterone Receptor (PR) Antagonism Beta-lactamase Follow-Up Assay, Ratio (AID 2283934)
Method in brief: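 PR-UAS-bla HEK293T cells, 3,000/well in 2% charcoal-stripped FBS, given compound plus 1nM R5020 agonist for 16 hr at 37C. Beta-lactamase FRET substrate 2 hours, ratio cleaved/uncleaved fluorescence; viability by CellTiter-Glo in same wells.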

[11] = TOX21_PR_BLA_Followup_Agonist_viability: Viability Assessment in the Tox21 HEK293 Progesterone Receptor (PR) Agonism Beta-lactamase Follow-Up Assay (AID 2283935);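 also: signal loss means lower viability so actives are cytotoxic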
Method in brief: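 PR-UAS-bla HEK293T cells in 2% charcoal-stripped FBS medium, plated 6 hr before compound addition, exposed 16 hr at 37C. Viability read by CellTiter-Glo ATP luminescence after 30 min at room temperature, in the same wells as the beta-lactamase readout.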

[12] = TOX21_PR_BLA_Followup_Antagonist_viability: Viability Assessment in the Tox21 HEK293 Progesterone Receptor (PR) Antagonism Beta-lactamase Follow-Up Assay (AID 2283936);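 also: hits lower the luminescence signal meaning cytotoxicity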
Method in brief: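 PR-UAS-bla HEK293T cells (3,000/well, 2% charcoal-stripped FBS) given compound plus R5020 agonist, 16 h at 37C. CellTiter-Glo added after bla read, 30 min at room temperature; luminescence loss indicates cytotoxicity.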

[13] = biological target: PGR (gene 5241) (UniProt P06401); test: TOX21_PR_LUC_Followup_Agonist: Tox21 HEK293 Progesterone Receptor (PR) Agonism Luciferase Follow-Up Assay (AID 2283937; active = hit-call score of the fitted dose curve at least 0.9, where 1 is the maximum; inactive = score below 0.9)
Method in brief: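 HEK293-PR-A-luc cells, conditioned 5 days in 10% charcoal-stripped FBS medium, seeded 3,000/well for 5 h, then compound-treated 16 h at 37C. ONE-Glo luminescence read after 30 min at room temperature; gain of signal versus DMSO.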

[14] = biological target: PGR (gene 5241) (UniProt P06401); test: TOX21_PR_LUC_Followup_Antagonist: Tox21 HEK293 Progesterone Receptor (PR) Antagonism Luciferase Follow-Up Assay (AID 2283938);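 also: curve fitted upward as signal gain over DMSO baseline despite antagonist label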
Method in brief: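 Luciferase reporter in HEK293-PR-A-luc cells: 16 h compound treatment at 37C, ONE-Glo luminescence detection, DMSO as negative control and baseline.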

[15] = TOX21_PR_LUC_Followup_Antagonist_viability: Viability Assessment in the Tox21 HEK293 Progesterone Receptor (PR) Antagonism Luciferase Follow-Up Assay (AID 2283940)
Method in brief: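 HEK293-PR-A-luc cells kept in charcoal-stripped FBS medium were plated 5 h before compound addition, then exposed 16 h at 37C; viability read as cellular ATP by luciferase luminescence, loss of signal indicating cytotoxicity.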

[16] = test system: Thyroperoxidase (TPO), gene 54314; test: CCTE_Simmons_AUR_rTPO: CCTE's Amplex UltraRed Assay for Thyroperoxidase (TPO) Inhibition, Simmons Lab (AID 2283662);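 also: potency for loss of signal meaning inhibition of peroxidase activity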
Method in brief: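 Cell-free peroxidase activity assay using rat thyroid gland microsomes with excess H2O2 (300 uM) and 25 uM Amplex UltraRed. Compounds tested from 5 nM to 87.5 uM; fluorescence measured after 30 min at 37C, analysed relative to DMSO baseline.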

[17] = CCTE_Harrill_HTTr_Viability_MCF7: CCTE's 6-hour Cell Viability Assessment for the High-Throughput Transcriptomics (HTTr) Platform, in MCF-7 cells cultured in DMEM + 10% fetal bovine serum, Harrill Lab (AID 2284010; active = hit-call score of the fitted dose curve at least 0.9, where 1 is the maximum; inactive = score below 0.9)
Method in brief: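 MCF-7 cells in DMEM + 10% FBS, 384-well, exposed 6 h to an eight-point dilution series. Membrane integrity scored by high-content imaging of propidium iodide exclusion; bidirectional fit versus DMSO.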

[18] = CCTE_Harrill_HTTr_Apoptosis_MCF7: CCTE's 6-hour Apoptosis Assessment for the High-Throughput Transcriptomics (HTTr) Platform, in MCF-7 cells cultured in DMEM + 10% fetal bovine serum, Harrill Lab (AID 2284011; active = hit-call score of the fitted dose curve at least 0.9, where 1 is the maximum; inactive = score below 0.9)
Method in brief: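 Apoptosis in MCF-7 cells grown in DMEM with 10% fetal bovine serum was scored after a six hour exposure by high content imaging of caspase-3/7 activation (CellEvent Caspase 3/7 Green), with DMSO serving as negative control and baseline.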

[19] = CCTE_Harrill_HTTr_CellCount_MCF7: CCTE's Cell Proliferation Assessment for the High-Throughput Transcriptomics (HTTr) Platform, Harrill Lab (AID 2284012);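 also: cells exposed to compound for six hours; intended direction is loss of nuclei count meaning fewer cells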
Method in brief: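 MCF7 cells exposed 6 hours to an eight-point dilution series; Hoechst-stained nuclei counted by high-content imaging. Bidirectional curve fitting against DMSO baseline.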

Measured: AC50

C=C1C(CCl)(CCl)C2(Cl)C(Cl)C(Cl)C1(Cl)C2(Cl)Cl (stereo unspecified)
active: [1] 50.6 µM and 13.5 µM | [2] 76.7 µM and 35.7 µM | [3] 45.6 µM and 12 µM | [4] 86.4 µM and 20.9 µM | [5] 67.2 µM and 17.1 µM | [6] 68.4 µM and 24.1 µM | [7] 45.6 µM and 15.7 µM | [8] 86.6 µM and 36.1 µM | [10] 23 µM | [13] 8.97 µM
inactive: [9] | [11] | [12] | [14] | [15]

Cc1c(N(C)CS(=O)(=O)O)c(=O)n(-c2ccccc2)n1C
inactive: [1] | [2] | [3] | [4] | [5] | [6] | [7] | [8] | [17] | [18] | [19]
active: [16] 8.64 µM

CCCCC(=O)OCC(=O)[C@]1(O)Cc2c(O)c3c(c(O)c2[C@@H](O[C@H]2C[C@H](NC(=O)C(F)(F)F)[C@H](O)[C@H](C)O2)C1)C(=O)c1c(OC)cccc1C3=O
active: [2] 7.68 µM | [4] 8.58 µM | [6] 7.73 µM | [8] 5.24 µM
inactive: [1] | [3] | [5] | [7]

O=C1Nc2ccc(Cl)cc2[C@@](C#CC2CC2)(C(F)(F)F)O1
active: [1] 37.1 µM | [5] 36.3 µM | [6] 36.7 µM | [7] 38.3 µM | [8] 43.5 µM | [10] 17 µM
inactive: [2] | [3] | [4] | [11] | [12] | [14] | [15] | [17] | [18] | [19]
